# Source: the supplement of paper PMC8728848
# The entries come from a sample that favours the strongest signals as a whole.
# B1: SEX4 (Arabidopsis thaliana), Q944A8 (protein)
# chain: TQAMGAVLTYRHELGMNYNFIRPDLIVGSCLQTPEDVDKLRKIGVKTIFCLQQDPDLEYFGVDISSIQAYAKKYSDIQHIRCEIRDFDAFDLRMRLPAVVGTLYKAVKRNGGVTYVHCTAGMGRAPAVALTYMFWVQGYKLMEAHKLLMSKRSCFPKLDAIRNATIDILTGLKRKTVTLTLKDKGFSRVEISGLDIGWGQRIPLTLGKGTGFWILKRELPEGQFEYKYIIDGEWTHNEAEPFIGPNKDGHTNNYAKVVDDPTSVDGTTRERLSSEDPELLEEERSKLIQFLETCSEAEV
# Legend:
# Test in all cases: glycan array binding signal (z-score within array); higher = stronger binding
# Details in all cases: glycan notation: IUPAC condensed, linker removed
# [1] = biological target: Fuc(a1-2)Gal(b1-3)GlcNAc(b1-2)Man(a1-3)[Fuc(a1-2)Gal(b1-3)GlcNAc(b1-2)Man(a1-6)]Man(b1-4)GlcNAc(b1-4)GlcNAc
# Outline: (§1)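 Glycan array data were curated from 3228 arrays in the Consortium for Functional Glycomics database and kept only where the protein sequence was available. Glycan names were converted to IUPAC-condensed notation, and columns mapping to the same glycan were averaged. The binding signal is a within-array Z-score, averaged across arrays of the same protein sequence at different concentrations or buffers and across linkers. Negative Z-scores can be read as non-binding.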
# [2] = biological target: Fuc(a1-2)Gal(b1-3)GlcNAc(b1-3)[Fuc(a1-3)[Gal(b1-4)]GlcNAc(b1-6)]Gal(b1-4)Glc
# Outline: as §1
# [3] = biological target: Fuc(a1-2)Gal(b1-3)[Fuc(a1-4)]GlcNAc
# Outline: as §1
# [4] = biological target: Fuc(a1-2)Gal(b1-4)GlcNAc(b1-2)[Fuc(a1-2)Gal(b1-4)GlcNAc(b1-4)]Man(a1-3)[Fuc(a1-2)Gal(b1-4)GlcNAc(b1-2)Man(a1-6)]Man(b1-4)GlcNAc(b1-4)GlcNAc
# Outline: as §1
# [5] = biological target: Fuc(a1-2)[Gal(a1-3)]Gal(b1-3)GlcNAc
# Outline: as §1
# [6] = biological target: Fuc(a1-2)[GalNAc(b1-3)]Gal
# Outline: as §1
# [7] = biological target: Fuc(a1-3)[Gal(b1-4)]GlcNAc(b1-3)GalNAc
# Outline: as §1
# [8] = biological target: Gal(a1-3)Gal(b1-4)Glc
# Outline: as §1
# [9] = biological target: Gal(a1-3)Gal(b1-4)GlcNAc
# Outline: as §1
# [10] = biological target: Gal(a1-3)[Gal(a1-4)]Gal(b1-4)GlcNAc
# Outline: as §1
# [11] = biological target: Gal(a1-4)Gal(b1-4)GlcNAc
# Outline: as §1
# [12] = biological target: Gal(b1-3)Gal(b1-4)GlcNAc(b1-2)Man(a1-3)[Gal(b1-3)Gal(b1-4)GlcNAc(b1-2)Man(a1-6)]Man(b1-4)GlcNAc(b1-4)GlcNAc
# Outline: as §1
# [13] = biological target: Gal(b1-3)GalNAc(b1-3)Gal(a1-4)Gal(b1-4)Glc
# Outline: as §1
# [14] = biological target: Gal(b1-3)GlcNAc
# Outline: as §1
# [15] = biological target: Gal(b1-3)GlcNAc(b1-3)Gal(b1-4)GlcNAc(b1-6)[Gal(b1-3)GlcNAc(b1-3)]Gal(b1-4)Glc
# Outline: as §1
# [16] = biological target: Gal(b1-3)[Fuc(a1-4)]GlcNAc
# Outline: as §1
# [17] = biological target: Gal(b1-3)[Fuc(a1-4)]GlcNAc(b1-2)Man(a1-3)[Gal(b1-3)[Fuc(a1-4)]GlcNAc(b1-2)Man(a1-6)]Man(b1-4)GlcNAc(b1-4)[Fuc(a1-6)]GlcNAc
# Outline: as §1
# [18] = biological target: Gal(b1-3)[Fuc(a1-4)]GlcNAc(b1-3)Gal(b1-4)GlcNAc
# Outline: as §1
# [19] = biological target: Gal(b1-4)Gal
# Outline: as §1
# [20] = biological target: Gal(b1-4)GlcNAc(b1-3)Gal(b1-3)GlcNAc
# Outline: as §1
# [21] = biological target: Gal(b1-4)GlcNAc(b1-3)Gal(b1-4)[Fuc(a1-3)]GlcNAc(b1-3)Gal(b1-4)[Fuc(a1-3)]GlcNAc
# Outline: as §1
# [22] = biological target: Gal(b1-4)GlcNAc(b1-3)[GlcNAc(b1-6)]Gal(b1-4)GlcNAc
# Outline: as §1
# [23] = biological target: Gal3S(b1-3)GalNAc
# Outline: as §1
# [24] = biological target: Gal3S(b1-4)GlcNAc6S
# Outline: as §1
# [25] = biological target: Gal3S6S(b1-4)GlcNAc6S
# Outline: as §1
# [26] = biological target: Gal6S(b1-3)GlcNAc6S
# Outline: as §1
# [27] = biological target: Gal6S(b1-4)GlcNAc
# Outline: as §1
# [28] = biological target: GalNAc(b1-3)Gal(a1-4)Gal(b1-4)GlcNAc
# Outline: as §1
# [29] = biological target: Glc(a1-4)Glc
# Outline: as §1
# [30] = biological target: Glc(b1-4)Glc
# Outline: as §1
binder,measurement,setting,value
B1,glycan array binding signal (z-score),[1],-0.14
same,glycan array binding signal (z-score),[2],-0.488
same,glycan array binding signal (z-score),[3],-0.43
same,glycan array binding signal (z-score),[4],3.41
same,glycan array binding signal (z-score),[5],-0.101
same,glycan array binding signal (z-score),[6],-0.555
same,glycan array binding signal (z-score),[7],2.34
same,glycan array binding signal (z-score),[8],-0.237
same,glycan array binding signal (z-score),[9],0.108
same,glycan array binding signal (z-score),[10],-0.539
same,glycan array binding signal (z-score),[11],-0.482
same,glycan array binding signal (z-score),[12],-0.329
same,glycan array binding signal (z-score),[13],-0.231
same,glycan array binding signal (z-score),[14],-0.554
same,glycan array binding signal (z-score),[15],-0.273
same,glycan array binding signal (z-score),[16],-0.398
same,glycan array binding signal (z-score),[17],-0.406
same,glycan array binding signal (z-score),[18],0.013
same,glycan array binding signal (z-score),[19],-0.4
same,glycan array binding signal (z-score),[20],-0.483
same,glycan array binding signal (z-score),[21],-0.35
same,glycan array binding signal (z-score),[22],-0.354
same,glycan array binding signal (z-score),[23],-0.502
same,glycan array binding signal (z-score),[24],0.229
same,glycan array binding signal (z-score),[25],2.76
same,glycan array binding signal (z-score),[26],1.27
same,glycan array binding signal (z-score),[27],0.104
same,glycan array binding signal (z-score),[28],-0.406
same,glycan array binding signal (z-score),[29],-0.393
same,glycan array binding signal (z-score),[30],-0.561
